About 5,800 (2.1%) of roughly 270,000 compounds were called active. Not shown: some 16% with an inconclusive outcome. Calls follow the shape of the dose curve; as a rule, active = well fitted inhibition curve with a large enough effect; inconclusive = small, poorly fitted or top-dose-only effect; inactive = flat fitted curve, though single readings scatter. The entries come from a sample that favours actives as a whole. Where a call stands in place of a potency, no number is given.
The molecules below were run against Microtubule-associated protein tau (Homo sapiens) (UniProt P10636) (assay: qHTS for Inhibitors of Tau Fibril Formation, Thioflavin T Binding). Conditions: recombinant tau K18 P301L (four-repeat tau fragment), heparin-induced fibrillization, ThT fluorescence; series mostly up to 57.4 µM.
Sequence of Microtubule-associated protein tau (Homo sapiens) (P10636 561-689 P618L limits assumed): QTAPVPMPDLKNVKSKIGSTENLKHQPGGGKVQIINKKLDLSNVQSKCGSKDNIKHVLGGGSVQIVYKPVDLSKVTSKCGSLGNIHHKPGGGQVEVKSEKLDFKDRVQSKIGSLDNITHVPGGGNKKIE
Outline: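 Recombinant human tau K18 fragment […] carrying P301L, 15 uM unlabeled plus 0.24 uM Alexa 594-labeled, was fibrillized with 20 uM heparin in 100 mM sodium acetate pH 7 for 6 hr at 37 C; 30 uM ThT fluorescence read after 1 hr.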
For `COc1ccc(Br)cc1/C=N/n1c(C)nnc1C`, the Potency was “inactive”. With `COc1ccc(OC)c(NC(=O)CSC2=Nc3ccccc3C3=NC(CC(=O)NCc4ccc(F)cc4)C(=O)N23)c1` (stereo not drawn) the Potency was “inactive”. With `Cc1cccc(S(=O)(=O)c2cn(Cc3ccccc3)c3cc(N4CCOCC4)c(F)cc3c2=O)c1` the Potency was “inactive”. With `COc1ccc2c(c1)C(C)=CC(C)(C)N2C(=O)Nc1ccccc1` the Potency was 28.2 µM (active). With `O=C1CSC(=S)N1/N=C/c1ccc(O)c([N+](=O)[O-])c1` the Potency was 6.31 µM (active). `COc1ccccc1CSc1nc2ccccc2[nH]1` was tested, and the Potency was “inactive”. For `NS(=O)(=O)c1ccc(NC(=S)NC(=O)c2cccc(Br)c2)cc1`, the Potency was “inactive”. For `CC1CCN(S(=O)(=O)c2ccc3c(c2)N(CC(=O)NCCc2ccccc2)C(=O)CO3)CC1`, the Potency was “inactive”. `Cc1cc(C)c2nc(NC(=O)c3ccc4c(c3)OCO4)sc2c1` was tested, and the Potency was “inactive”. For `Cc1ccc(N(C)C(=O)C2CCN(S(=O)(=O)c3ccc4c(c3)CCCN4C(=O)C3CCC3)CC2)cc1`, the Potency was “inactive”. With `COc1ccc(C(=O)c2oc3ccccc3c2NC(=O)COc2cccc(C)c2)cc1` the Potency was “inactive”. `Cc1ccc(-c2cc(C(=O)N/N=C/C=C/c3ccco3)c3ccccc3n2)cc1C` was tested, and the Potency was “inactive”. `CCCN(CC(=O)Nc1ccc(C(N)=O)cc1)CC(=O)Nc1ccccc1C` was tested, and the Potency was “inactive”. In the case of `C/C(=N\NC(=O)c1cccnc1)c1ccc(-c2ccccc2)cc1`, the Potency is reported as “inactive”. For `CCOC(=O)c1sc(NC(=O)c2ccncc2)nc1C`, the Potency was “inactive”. With `O=C(COC(=O)Cc1ccc(F)cc1)Nc1cc(S(=O)(=O)N2CCOCC2)ccc1N1CCCC1` the Potency was “inactive”. With `O=C(CN1C(=O)COc2ccc(S(=O)(=O)N3CCCCCC3)cc21)N1CCN(c2cccc(C(F)(F)F)c2)CC1` the Potency was “inactive”. With `CCOC(=O)c1cc(-c2ccccc2)n(-c2cccc(C(=O)Nc3cc(OC)cc(OC)c3)c2)c1C` the Potency was “inactive”. With `O=C(Nc1cnccn1)c1cccnc1` the Potency was “inactive”. For `O=[N+]([O-])c1cccc(Nc2c3ccccc3nc3ccccc23)c1`, the Potency was “inactive”. In the case of `CCC(=O)Nc1c(C(=O)N2CCN(c3ccc(F)cc3)CC2)oc2ccccc12`, the Potency is reported as “inactive”. In the case of `COc1ccc(-n2c(SCC(=O)Nc3ccc(Cl)c(C)c3)nc3n[nH]c(C)c3c2=N)cc1`, the Potency is reported as “inactive”. For `COc1ccc(-c2csc(Nc3ccc(O)cc3)n2)cc1`, the Potency was 7.94 µM (active). For `CC(C)Oc1ccc(NC(=O)c2cc3ccccc3o2)cc1`, the Potency was “inactive”. In the case of `CCOC(=O)c1c(C)[nH]c(C)c1S(=O)(=O)N1CCCC(C(=O)NCc2ccccc2Cl)C1` (stereo not drawn), the Potency is reported as “inactive”. `O=C(CCCN1C(=O)/C(=C\c2ccccc2)SC1=S)Nc1ccccc1O` was tested, and the Potency was “inactive”. `O=C(CCC1N=C2c3ccccc3N=C(SCc3ccccc3F)N2C1=O)NCCc1ccccc1` (stereo not drawn) was tested, and the Potency was “inactive”. `COc1cc(Cl)c(C)cc1Nc1nnc(-n2nc(C)cc2C)c2ccccc12` was tested, and the Potency was “inactive”. For `CC(C)(C)c1nnc(NC(=O)C2c3ccccc3Oc3ccccc32)s1`, the Potency was 22.4 µM (active). `COc1cc(C(=O)NCCS(=O)(=O)N2CCN(c3ccccc3)CC2)cc(OC)c1OC` was tested, and the Potency was “inactive”. `O=[N+]([O-])c1cc(Br)c(O)c(/C=N/Nc2nc3ccccc3s2)c1` was tested, and the Potency was 4.47 µM (active). In the case of `O=C1Nc2ccc(Br)cc2/C1=N/N=C/C1=C(N2CCOCC2)C(=C\c2ccccc2)/CC1`, the Potency is reported as 4.47 µM (active). `CCCCNC(=O)Nc1c(C)cc(SC#N)cc1C` was tested, and the Potency was 22.4 µM (active). In the case of `Cc1cc(NC(=O)CN2CCCC(C)C2)n(-c2nc3ccccc3s2)n1` (stereo not drawn), the Potency is reported as “inactive”. In the case of `O=C(Nc1nc(-c2ccc(-c3ccccc3)cc2)cs1)c1cnccn1`, the Potency is reported as “inactive”. `CCOc1ccccc1/C=c1\sc2nc(-c3ccco3)nn2c1=O` was tested, and the Potency was 22.4 µM (active). In the case of `CSc1nc(Nc2ccc(F)cc2)cc(-c2ccccc2)n1`, the Potency is reported as “inactive”. In the case of `CCOc1ccc(/C=N/NC(=O)CSc2ccccn2)cc1O`, the Potency is reported as “inactive”. In the case of `COc1cccc(NC(=O)CSC2=Nc3ccccc3C3=NC(CC(=O)NC4CCCCC4)C(=O)N23)c1` (stereo not drawn), the Potency is reported as “inactive”. For `O=C(Nn1c(-c2ccccc2)nc2ccccc2c1=O)c1ccc([N+](=O)[O-])cc1`, the Potency was “inactive”. In the case of `CN(C)c1nc(=Nc2cccc(Cl)c2)ss1`, the Potency is reported as 25.1 µM (active). In the case of `Cc1ccc(CCNC(=O)c2ccc(CNS(=O)(=O)c3ccc(C)cc3)cc2)cc1`, the Potency is reported as “inactive”. `COc1ccc(CCNc2nc(-c3ccc(Cl)cc3)cc(C(F)(F)F)n2)cc1OC` was tested, and the Potency was “inactive”.

From PubChem BioAssay AID1460 (National Center for Advancing Translational Sciences (NCATS), 2008)
Also: nearly all actives have a fitted effect of over 55% in size.
Potency is read from the fitted curve at half-maximal effect.
